Experimental findings from PubChem BioAssay (NCI) are described below.

The nature of experiment [1]: NCI Yeast Anticancer Drug Screen. Data for the rad50 strain (AID 155).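 Further: 0% = growth of vehicle-only cultures of the same strain.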 Particulars: S. cerevisiae rad50 strain growth inhibition, stronger effect = higher value. The method, boiled down: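 Genetically altered yeast (DNA repair pathway); compound treatment; growth inhibition vs vehicle ctrl.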
Experiment [2] in a line: NCI Yeast Anticancer Drug Screen. Data for the mec2-1 strain (AID 157). Particulars: S. cerevisiae mec2-1 strain, stronger effect = higher value. The gist of the method: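 Readout is yeast growth inhibition, normalised to vehicle-treated controls, in the mec2-1 strain exposed to compound.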
Experiment [3] is described as follows: NCI Yeast Anticancer Drug Screen. Data for the sgs1 mgt1 strain (AID 161).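 Further: 0% = growth of cultures given vehicle only.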 The settings on record: S. cerevisiae sgs1 mgt1 strain, stronger effect = higher value. The method, boiled down:
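This yeast growth screen uses a strain with defined DNA-repair lesions; compound-treated growth is compared with vehicle-treated growth.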

Experiment [4] is described as follows: NCI Yeast Anticancer Drug Screen. Data for the cln2 rad14 strain (AID 165).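 Further: 0% = growth equal to vehicle treated cultures.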 The settings on record: S. cerevisiae cln2 rad14 strain, stronger effect = higher value. The method, boiled down: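 Relative to vehicle controls, growth inhibition of compound-treated cln2 rad14 yeast was recorded.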
The nature of experiment [5]: NCI Yeast Anticancer Drug Screen. Data for the bub3 strain (AID 167). The settings on record: S. cerevisiae bub3 mutant strain, stronger effect = higher value. The method, boiled down:
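Yeast carrying a defined mutation is treated with each compound, and growth is compared with that of vehicle-exposed cells to give inhibition.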

A short description of experiment [6]: NCI Yeast Anticancer Drug Screen. Data for the mlh1 rad18 strain (AID 175). Particulars: S. cerevisiae mlh1 rad18 strain growth inhibition, stronger effect = higher value. The gist of the method:
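Test agents were incubated with a yeast strain of defined genotype (DNA damage repair defect). Inhibition of growth was derived by comparison with vehicle-exposed cultures.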

Setting [7] is: at 5.0 µM (retest, dose inferred, filed as 0.5).
The mark [8] stands for this setting: at 50.0 µM (retest, dose inferred, filed as 5.0).

The panel holds about 79,000 compounds, 15% with a hit somewhere; the sample as a whole holds those more often. A number with no mark means an inactive call. Activity calls are given as the source filed them. No stated cut-off is given here; in the data, active means growth inhibition above about 70%; inactive means the rest.

`COc1ccccc1C(=O)[O][Sn]([c]1ccccc1)([c]1ccccc1)[c]1ccccc1`: the growth inhibition in experiment [1] (setting [7]) was 100% (active); in experiment [1] (setting [8]), 99% (active); in experiment [1] (at 50.0 µM), 99.2% (active); in experiment [2] (setting [7]) it was 100% (active); in experiment [2] (setting [8]) it was 100% (active); in experiment [2] (at 50.0 µM), 99.3% (active). The growth inhibition in experiment [3] (setting [7]) was 99% (active); in experiment [3] (setting [8]) it was 99% (active); in experiment [3] (at 50.0 µM) it was 99.3% (active); in experiment [4] (setting [7]), 99% (active); in experiment [4] (setting [8]) it was 99% (active); in experiment [4] (at 50.0 µM), 89.3% (active). The growth inhibition is 100% (active) in experiment [5] (setting [7]); 99% (active) in experiment [5] (setting [8]); 99% (active) in experiment [5] (at 50.0 µM); 99% (active) in experiment [6] (setting [7]); 99% (active) in experiment [6] (setting [8]); 98.7% (active) in experiment [6] (at 50.0 µM).

For `CN(C)C(=O)/N=c1\ss/c(=N\C(=S)N(C)C)n1-c1ccccc1`, the growth inhibition in experiment [1] (setting [7]) is -1%; in experiment [1] (setting [8]) it was 78% (active); in experiment [1] (at 50.0 µM), 68.2%; in experiment [2] (setting [7]), -9%; in experiment [2] (setting [8]), 56%; in experiment [2] (at 50.0 µM) it was 45.8%. The growth inhibition in experiment [3] (setting [7]) is 4%; in experiment [3] (setting [8]), 95% (active); in experiment [3] (at 50.0 µM) it was 72% (active); in experiment [4] (setting [7]), -17%; in experiment [4] (setting [8]) it was 29%; in experiment [4] (at 50.0 µM) it was 41.6%. The growth inhibition was -8% in experiment [5] (setting [7]); 50% in experiment [5] (setting [8]); 68.5% in experiment [5] (at 50.0 µM); 9% in experiment [6] (setting [7]); 92% (active) in experiment [6] (setting [8]); 62.2% in experiment [6] (at 50.0 µM).

Take `CC(C)(C)c1ccc(Sc2ncnc3ccccc23)cc1`: the growth inhibition is 4% in experiment [1] (setting [7]); 78% (active) in experiment [1] (setting [8]); 90.8% (active) in experiment [1] (at 50.0 µM); 21% in experiment [2] (setting [7]); 90% (active) in experiment [2] (setting [8]); 89.3% (active) in experiment [2] (at 50.0 µM). Further, the growth inhibition in experiment [3] (setting [7]) is 2%; in experiment [3] (setting [8]), 89% (active); in experiment [3] (at 50.0 µM), 89.5% (active); in experiment [4] (setting [7]), -1%; in experiment [4] (setting [8]) it was 81% (active); in experiment [4] (at 50.0 µM), 71.2% (active). Further, the growth inhibition in experiment [5] (setting [7]) is 3%; in experiment [5] (setting [8]), 90% (active); in experiment [5] (at 50.0 µM), 92.5% (active); in experiment [6] (setting [7]) it was -6%; in experiment [6] (setting [8]) it was 87% (active); in experiment [6] (at 50.0 µM) it was 91.6% (active).

In the case of `S=C1NC2=C(CSC/C2=C\c2cccc(Br)c2)C(c2cccc(Br)c2)N1` (stereo not given), the growth inhibition was 9% in experiment [1] (setting [7]); 98% (active) in experiment [1] (setting [8]); 92.7% (active) in experiment [1] (at 50.0 µM); 1% in experiment [2] (setting [7]); 98% (active) in experiment [2] (setting [8]); 94.3% (active) in experiment [2] (at 50.0 µM). The growth inhibition in experiment [3] (setting [7]) was -1%; in experiment [3] (setting [8]), 98% (active); in experiment [3] (at 50.0 µM), 95.7% (active); in experiment [4] (setting [7]) it was -8%; in experiment [4] (setting [8]), 96% (active); in experiment [4] (at 50.0 µM), 90% (active). Besides, the growth inhibition in experiment [5] (setting [7]) is -15%; in experiment [5] (setting [8]), 98% (active); in experiment [5] (at 50.0 µM) it was 93.8% (active); in experiment [6] (setting [7]), 5%; in experiment [6] (setting [8]), 98% (active); in experiment [6] (at 50.0 µM), 93.8% (active).

`CC(C)(C)c1c2c(c(C(C)(C)C)c3c1OCN(Cc1ccccc1)C3)OCN(Cc1ccccc1)C2`: the growth inhibition was 4% in experiment [1] (setting [7]); 12% in experiment [1] (setting [8]); 54.1% in experiment [1] (at 50.0 µM); 0% in experiment [2] (setting [7]); -13% in experiment [2] (setting [8]); 9.25% in experiment [2] (at 50.0 µM). Moreover, the growth inhibition in experiment [3] (setting [7]) is -2%; in experiment [3] (setting [8]), -19%; in experiment [3] (at 50.0 µM) it was 71.7% (active); in experiment [4] (setting [7]) it was -15%; in experiment [4] (setting [8]) it was -38%; in experiment [4] (at 50.0 µM) it was 17.6%. Besides, the growth inhibition in experiment [5] (setting [7]) was -5%; in experiment [5] (setting [8]) it was 18%; in experiment [5] (at 50.0 µM), 11.7%; in experiment [6] (setting [7]), -10%; in experiment [6] (setting [8]) it was 1%; in experiment [6] (at 50.0 µM), 41.5%.

`O=C(NCCN1CCCC1)c1cn2c(ccc3sc4ccccc4c(=O)c32)n1`: the growth inhibition in experiment [1] (setting [7]) is 29%; in experiment [1] (setting [8]), 89% (active); in experiment [1] (at 50.0 µM), 66%; in experiment [2] (setting [7]), 21%; in experiment [2] (setting [8]), 71% (active); in experiment [2] (at 50.0 µM), 49.6%. The growth inhibition in experiment [3] (setting [7]) was 19%; in experiment [3] (setting [8]), 77% (active); in experiment [3] (at 50.0 µM) it was 46%; in experiment [4] (setting [7]), 19%; in experiment [4] (setting [8]) it was 54%; in experiment [4] (at 50.0 µM) it was 37.2%. Besides, the growth inhibition in experiment [5] (setting [7]) was 20%; in experiment [5] (setting [8]), 76% (active); in experiment [5] (at 50.0 µM) it was 25.9%; in experiment [6] (setting [7]) it was 26%; in experiment [6] (setting [8]) it was 81% (active); in experiment [6] (at 50.0 µM), 20.4%.

`NCC(CS)C(=O)NC(CS)C(=O)NC(CS)C(=O)NCCNc1ccc(NCCNC(=O)C(CS)NC(=O)C(CS)NC(=O)C(CN)CS)c2c1C(=O)c1c(O)ccc(O)c1C2=O` (stereo not given): the growth inhibition in experiment [1] (setting [7]) was 80% (active); in experiment [1] (setting [8]), 78% (active); in experiment [1] (at 50.0 µM), 61.1%; in experiment [2] (setting [7]), 34%; in experiment [2] (setting [8]), 85% (active); in experiment [2] (at 50.0 µM) it was 70.8% (active). For the same compound, the growth inhibition in experiment [3] (setting [7]) was 36%; in experiment [3] (setting [8]), 82% (active); in experiment [3] (at 50.0 µM) it was 72% (active); in experiment [4] (setting [7]), 23%; in experiment [4] (setting [8]) it was 84% (active); in experiment [4] (at 50.0 µM), 65.7%. In addition, the growth inhibition in experiment [5] (setting [7]) is 36%; in experiment [5] (setting [8]) it was 58%; in experiment [5] (at 50.0 µM), 65%; in experiment [6] (setting [7]) it was 40%; in experiment [6] (setting [8]), 75% (active); in experiment [6] (at 50.0 µM), 53.9%.

With `c1ccc2c3[nH]c(c2c1)=Nc1ccc(cc1)-c1nc2ccc(cc2o1)N=c1[nH]c(c2ccccc12)=Nc1ccc2nc(oc2c1)-c1ccc(cc1)N=3`, the growth inhibition was 28% in experiment [1] (setting [7]); 94% (active) in experiment [1] (setting [8]); 78.2% (active) in experiment [1] (at 50.0 µM); 18% in experiment [2] (setting [7]); 93% (active) in experiment [2] (setting [8]); 84.8% (active) in experiment [2] (at 50.0 µM). Besides, the growth inhibition was 30% in experiment [3] (setting [7]); 94% (active) in experiment [3] (setting [8]); 82.7% (active) in experiment [3] (at 50.0 µM); 17% in experiment [4] (setting [7]); 81% (active) in experiment [4] (setting [8]); 84% (active) in experiment [4] (at 50.0 µM). Besides, the growth inhibition in experiment [5] (setting [7]) is 31%; in experiment [5] (setting [8]), 95% (active); in experiment [5] (at 50.0 µM), 77% (active); in experiment [6] (setting [7]), 50%; in experiment [6] (setting [8]), 93% (active); in experiment [6] (at 50.0 µM), 88.6% (active).

On to `CC(C)(C)CC(C)(C)c1ccc(O)cc1O`, for which the growth inhibition in experiment [1] (setting [7]) was 7%; in experiment [1] (setting [8]), 99% (active); in experiment [1] (at 50.0 µM) it was 99.5% (active); in experiment [2] (setting [7]) it was 7%; in experiment [2] (setting [8]), 99% (active); in experiment [2] (at 50.0 µM) it was 99.5% (active). The growth inhibition in experiment [3] (setting [7]) is -3%; in experiment [3] (setting [8]), 99% (active); in experiment [3] (at 50.0 µM), 99.2% (active); in experiment [4] (setting [7]), 2%; in experiment [4] (setting [8]) it was 98% (active); in experiment [4] (at 50.0 µM), 98.8% (active). For the same compound, the growth inhibition is 36% in experiment [5] (setting [7]); 99% (active) in experiment [5] (setting [8]); 98.8% (active) in experiment [5] (at 50.0 µM); 6% in experiment [6] (setting [7]); 99% (active) in experiment [6] (setting [8]); 99.3% (active) in experiment [6] (at 50.0 µM).

Consider `CC(C)(CCCCC(C)(C)NCC1COc2ccccc2O1)NCC1COc2ccccc2O1` (stereo not given), for which the growth inhibition in experiment [1] (setting [7]) was 3%; in experiment [1] (setting [8]), 73% (active); in experiment [1] (at 50.0 µM), 94.6% (active); in experiment [2] (setting [7]) it was -8%; in experiment [2] (setting [8]), 81% (active); in experiment [2] (at 50.0 µM), 96% (active). For the same compound, the growth inhibition is -10% in experiment [3] (setting [7]); 64% in experiment [3] (setting [8]); 96.8% (active) in experiment [3] (at 50.0 µM); 0% in experiment [4] (setting [7]); 76% (active) in experiment [4] (setting [8]); 95% (active) in experiment [4] (at 50.0 µM). For the same compound, the growth inhibition was -15% in experiment [5] (setting [7]); 79% (active) in experiment [5] (setting [8]); 97.4% (active) in experiment [5] (at 50.0 µM); 2% in experiment [6] (setting [7]); 74% (active) in experiment [6] (setting [8]); 96.2% (active) in experiment [6] (at 50.0 µM).
